Source: PubChem BioAssay (NCI)
Compounds without any hit were thinned out: in the full panel of roughly 79,000, 15% have a hit. Values without a mark were called inactive. Activity calls are given as the source filed them. Rule as the data show it: active = growth inhibition above about 70%; inactive = the rest.

Experiments:
[1] = NCI Yeast Anticancer Drug Screen. Data for the rad52 strain (AID 147);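 also: 0% = growth of vehicle-treated control cultures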; details: S. cerevisiae rad52 mutant growth inhibition, active compounds read high
Outline: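 Genetically altered yeast (DNA damage repair defect) treated with compound; inhibition calculated relative to vehicle.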

[2] = NCI Yeast Anticancer Drug Screen. Data for the rad50EPP+ strain (AID 151);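 also: 0% = growth of vehicle-treated control cultures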; details: S. cerevisiae rad50 mutant strain, active compounds read high
Outline: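 Strain rad50EPP+; compound exposure; % growth inhibition vs vehicle.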

[3] = NCI Yeast Anticancer Drug Screen. Data for the mgt1 strain (AID 153); details: S. cerevisiae mgt1 mutant growth inhibition, active compounds read high
Outline: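 Read-out: yeast growth inhibition vs vehicle control. Strain mgt1, drawn from a panel altered in DNA damage repair or cell cycle control.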

[4] = NCI Yeast Anticancer Drug Screen. Data for the rad50 strain (AID 155);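 also: 0% = growth of vehicle-only cultures of the same strain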; details: S. cerevisiae rad50 strain growth inhibition, active compounds read high
Outline: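 Readout: growth inhibition relative to vehicle-treated cultures. Compound exposure was carried out in a genetically defined yeast strain deficient in DNA damage repair.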

[5] = NCI Yeast Anticancer Drug Screen. Data for the mec2-1 strain (AID 157); details: S. cerevisiae mec2-1 strain, active compounds read high
Outline: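 Cells of the genetically defined mec2-1 yeast strain are incubated with test compound. Inhibition of growth is calculated against vehicle-treated controls.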

[6] = NCI Yeast Anticancer Drug Screen. Data for the rad14 strain (AID 159);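 also: 0% = growth of vehicle-treated control cultures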; details: S. cerevisiae rad14 strain growth inhibition, active compounds read high
Outline: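 Growth inhibition vs vehicle controls; genetically altered yeast strain (DNA damage repair defect) treated with test compounds.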

[7] = NCI Yeast Anticancer Drug Screen. Data for the sgs1 mgt1 strain (AID 161);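 also: 0% = growth of cultures given vehicle only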; details: S. cerevisiae sgs1 mgt1 strain, active compounds read high
Outline: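 Inhibition of yeast growth, normalised to vehicle-treated controls, is reported for a strain bearing genetic alterations in DNA damage repair.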

[8] = NCI Yeast Anticancer Drug Screen. Data for the CLN2oe strain (AID 163);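 also: 0% = growth of vehicle-only control cultures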; details: S. cerevisiae CLN2oe strain, active compounds read high
Outline: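 Strain altered in cell-cycle control, incubated with compound; growth compared to solvent-treated controls.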

[9] = NCI Yeast Anticancer Drug Screen. Data for the cln2 rad14 strain (AID 165);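 also: 0% = growth equal to vehicle treated cultures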; details: S. cerevisiae cln2 rad14 strain, active compounds read high
Outline: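 The screen exposed genetically defined yeast (cln2 rad14) to test compounds and scored growth inhibition relative to vehicle-treated controls.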

[10] = NCI Yeast Anticancer Drug Screen. Data for the bub3 strain (AID 167); details: S. cerevisiae bub3 mutant strain, active compounds read high
Outline: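 Readout: yeast growth inhibition, expressed relative to vehicle-only wells. The test organism is a mutant strain from a panel with lesions in DNA repair or checkpoint genes.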

[11] = NCI Yeast Anticancer Drug Screen. Data for the wt2 strain (AID 169);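 also: 0% = growth of vehicle-treated yeast cultures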; details: S. cerevisiae wt2 strain growth inhibition, active compounds read high
Outline: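 Steps: yeast strain treated with compound; growth recorded; inhibition calculated relative to cultures given vehicle alone.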

[12] = NCI Yeast Anticancer Drug Screen. Data for the mlh1 strain (AID 171);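 also: 0% = growth of vehicle-treated control cultures of the same strain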; details: S. cerevisiae mlh1 strain growth inhibition, active compounds read high
Outline: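 Yeast screen: mutant strain plus compound, growth scored against vehicle control wells.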

[13] = NCI Yeast Anticancer Drug Screen. Data for the sgs1 strain (AID 173);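 also: 0% = growth of vehicle-only control cultures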; details: S. cerevisiae sgs1 mutant, active compounds read high
Outline: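 Inhibition of yeast growth served as the measure. The mutant strain was treated with each compound, and growth was normalised to cultures receiving vehicle alone.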

[14] = NCI Yeast Anticancer Drug Screen. Data for the mlh1 rad18 strain (AID 175); details: S. cerevisiae mlh1 rad18 strain growth inhibition, active compounds read high
Outline: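 Compound-treated yeast growth, normalised to vehicle controls. Strain bears defined DNA repair mutations.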

[15] = NCI Yeast Anticancer Drug Screen. Data for the rad18 strain (AID 177); details: S. cerevisiae rad18 mutant growth inhibition, active compounds read high
Outline: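 Inhibition values reflect reduced yeast growth compared with vehicle-treated controls, using a strain engineered with a DNA damage repair defect.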

[16] = at 5.0 µM (retest, dose inferred, filed as 0.5)
[17] = at 50.0 µM (retest, dose inferred, filed as 5.0)

CC(=O)c1cc2c(Cl)cc(Cl)cc2oc1=O
growth inhibition ([1]; at 1.2 µM): 20% | growth inhibition ([1]; at 3.7 µM): 19% | growth inhibition ([1]; at 11.0 µM): 4% | growth inhibition ([1]; at 33.0 µM): 9% | growth inhibition ([1]; at 100.0 µM): 20% | growth inhibition ([2]; at 1.2 µM): -15% | growth inhibition ([2]; at 3.7 µM): -16% | growth inhibition ([2]; at 11.0 µM): -2% | growth inhibition ([2]; at 33.0 µM): -10% | growth inhibition ([2]; at 100.0 µM): 15% | growth inhibition ([3]; at 1.2 µM): 9% | growth inhibition ([3]; at 3.7 µM): 5% | growth inhibition ([3]; at 11.0 µM): -13% | growth inhibition ([3]; at 33.0 µM): -4% | growth inhibition ([3]; at 100.0 µM): 6% | growth inhibition ([4]; at 1.2 µM): -24% | growth inhibition ([4]; at 3.7 µM): -17% | growth inhibition [4, 16]: 30% | growth inhibition ([4]; at 11.0 µM): -13% | growth inhibition ([4]; at 33.0 µM): -20% | growth inhibition [4, 17]: 83% (active) | growth inhibition ([4]; at 50.0 µM): -5.9% | growth inhibition ([4]; at 100.0 µM): -5% | growth inhibition ([5]; at 1.2 µM): 8% | growth inhibition ([5]; at 3.7 µM): 0% | growth inhibition [5, 16]: 77% (active) | growth inhibition ([5]; at 11.0 µM): -14% | growth inhibition ([5]; at 33.0 µM): 3% | growth inhibition [5, 17]: 94% (active) | growth inhibition ([5]; at 50.0 µM): 53.8% | growth inhibition ([5]; at 100.0 µM): -8% | growth inhibition ([6]; at 1.2 µM): -19% | growth inhibition ([6]; at 3.7 µM): -21% | growth inhibition ([6]; at 11.0 µM): -13% | growth inhibition ([6]; at 33.0 µM): -6% | growth inhibition ([6]; at 100.0 µM): 14% | growth inhibition [7, 16]: -8% | growth inhibition [7, 17]: 20% | growth inhibition ([8]; at 1.2 µM): -26% | growth inhibition ([8]; at 3.7 µM): -22% | growth inhibition ([8]; at 11.0 µM): -7% | growth inhibition ([8]; at 33.0 µM): -10% | growth inhibition ([8]; at 100.0 µM): -5% | growth inhibition [9, 16]: 64% | growth inhibition [9, 17]: 71% (active) | growth inhibition ([10]; at 1.2 µM): -21% | growth inhibition ([10]; at 3.7 µM): -17% | growth inhibition [10, 16]: 24% | growth inhibition ([10]; at 11.0 µM): -4% | growth inhibition ([10]; at 33.0 µM): -25% | growth inhibition [10, 17]: 46% | growth inhibition ([10]; at 100.0 µM): 13% | growth inhibition ([11]; at 1.2 µM): -22% | growth inhibition ([11]; at 3.7 µM): -27% | growth inhibition ([11]; at 11.0 µM): -34% | growth inhibition ([11]; at 33.0 µM): -40% | growth inhibition ([11]; at 100.0 µM): -18% | growth inhibition ([12]; at 1.2 µM): -36% | growth inhibition ([12]; at 3.7 µM): -35% | growth inhibition ([12]; at 11.0 µM): -32% | growth inhibition ([12]; at 33.0 µM): -12% | growth inhibition ([12]; at 100.0 µM): -5% | growth inhibition ([13]; at 1.2 µM): -31% | growth inhibition ([13]; at 3.7 µM): -40% | growth inhibition ([13]; at 11.0 µM): -29% | growth inhibition ([13]; at 33.0 µM): -15% | growth inhibition ([13]; at 100.0 µM): -42% | growth inhibition [14, 16]: 35% | growth inhibition [14, 17]: 96% (active) | growth inhibition ([14]; at 50.0 µM): 1.3% | growth inhibition ([15]; at 1.2 µM): 10% | growth inhibition ([15]; at 3.7 µM): -3% | growth inhibition ([15]; at 11.0 µM): -11% | growth inhibition ([15]; at 33.0 µM): -11% | growth inhibition ([15]; at 100.0 µM): -6%
